MPTP block = blocks calcium-induced mitochondrial swelling; isolated mouse mitochondria, Ca2+ swelling absorbance, 30 min; inhibition, % at 10 µM; hit rate 1.4% among 360,000; AID 602449;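 active means inhibition of 50% or more, scaled per plate between neutral and stimulator controls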;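 further: 0% = DMSO wells given calcium and 100% = 1 mM EGTA wells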
rCAG binder = molecules binding r(CAG) RNA repeats; inhibition, % at 3 µM; r(CAG) RNA repeat, TO-PRO-1 dye displacement fluorescence; hit rate 1.3% among 370,000;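 active means inhibition above the plate cutoff, the mean of all test compounds on that plate plus 3 SD, cut at about 35% in these data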;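 further: 0% = DMSO alone and 100% = 100 µM mitoxantrone as full dye displacement; higher means more dye released from RNA so lower well fluorescence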
GRIN3A LBD mod = NR3A (human) ligand-binding domain modulation. NR3A LBD differential scanning fluorimetry, Tm shift; 0% = protein alone, 100% = glycine-bound protein. Tm shift relative to glycine control, % at 25 µM. hit rate 2.5% among 340,000. AID 1259313;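 active means melting temperature shift of at least 10% of the positive control shift, at one fixed dose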
FAS-TE inh = blocks the thioesterase domain of human fatty acid synthase | inhibition, % at 15 µM | hit rate 0.67% among 360,000 | AID 602261 | P49327 | recombinant FAS-TE, OMFH fluorogenic substrate, fluorescence endpoint;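 active means compounds whose normalised, plate-corrected inhibition of enzyme fluorescence in the single-dose primary screen is 50% or more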;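 further: 0% = DMSO with enzyme and 100% = substrate without enzyme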
Myeloid diff 2 = myeloid differentiation induction | AID 624256 | hit rate 1% among 360,000 | calls only at 10 µM | ER-HoxA9 myeloid progenitors, lysozyme-GFP differentiation, flow cytometry;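 active means normalized GFP-positive differentiation at or above the plate's own cutoff, the solvent-only control mean plus 3 SD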;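 further: cells exposed to compound for four days before flow analysis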
rCAG binder conf = r(CAG) RNA repeat binding, confirmation; shares compounds with rCAG binder; TO-PRO-1 dye displacement fluorescence; inhibition, % at 3 µM; hit rate 70% among 4,300; AID 652065;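 active means inhibition above a per-plate cutoff, the mean inhibition of sample wells plus 3 SD, cut at about 35% in these data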;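 further: loss of TO-PRO-1 fluorescence as compound displaces dye from 1x1 AA loop RNA; 0% = DMSO only wells and 100% = 100 µM mitoxantrone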
DNA CAG counter = disrupts DNA CAG TO-PRO-1 complex, flagging rCAG hits | inhibition, % at 3 µM | AID 652068 | shares compounds with rCAG binder | hit rate 94% among 4,300 | d(CAG) DNA oligo TO-PRO-1 dye displacement, fluorescence;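 active means inhibition above its plate's cutoff, the mean test-well inhibition plus 3 SD, cut at about 4.8% in these data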;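 further: 0% = DNA dye mix with DMSO and 100% = 100 µM mitoxantrone; hits displace the dye from DNA and so lower well fluorescence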
An asterisk follows results filed as active; i = inactive; x = no result shown. Only some compounds are listed: those with a hit (about 5.7% of all), similar ones and a draw of the others.

SMILES	MPTP block	rCAG binder	GRIN3A LBD mod	FAS-TE inh	Myeloid diff 2	rCAG binder conf	DNA CAG counter
O=C(N[C@H](C(=O)N1CCC[C@H]1C(=O)NCCc1ccccc1Cl)c1ccccc1)C1CCCC1	x	0.7	x	x	x	x	x
Cc1ccccc1OCC(=O)Nc1ccc(C(=O)Nc2ccccc2C(=O)O)cc1	-0.8	48.6*	6.7	6.4	i	72.8*	36.9*
COc1ccc(CCNC(=O)c2ccccc2NS(=O)(=O)c2c(F)cccc2F)cc1	0.8	47.9*	-9.6	3.7	i	33.1	9.9*
O=C1CCCN2N=C(SCC(=O)Nc3ccc(F)cc3F)SC2=N1	1.4	4.6	0.5	-4.3	i	x	x
Cc1ccc(SCc2c(C(=O)N/N=C/c3ccncc3)nnn2-c2nonc2N)cc1	0.9	0.3	9.3	3.0	i	x	x
O=S(=O)(/C=C/c1cccc(Br)c1)N1CCOCC1	-0.6	-0.2	2.6	-2.8	i	x	x
Cc1ccc(NC(=O)CSc2nc(O)cc(=O)n2-c2ccc(C)cc2)cc1	-1.0	41.8*	-4.4	-2.6	i	17.3	6.3*
COC(=O)C1=C(C)N(C)C(=NCc2cc(OC)c(OC)c(OC)c2)NC1c1cccc(C(F)(F)F)c1 (configuration not stated)	x	4.0	x	x	x	x	x
Cc1ccccc1S(=O)(=O)N1[C@@H](c2ccc(Cl)cc2)C(C(=O)O)=CC[C@H]1c1ccc(Cl)cc1	1.2	79.9*	0.2	11.9	i	79.6*	39.9*
Cc1nc2ccccc2n1Cc1ccccc1	1.0	-2.8	0.2	-4.5	i	x	x
O=C(Nc1cccnc1)c1ccccc1NS(=O)(=O)c1ccc(F)cc1	5.7	27.4	-7.0	3.1	i	x	x
O=C(O)c1cccc(N/N=C/C2=C(Cl)c3cc(Cl)ccc3SC2)c1	-4.1	34.8*	-14.9	43.3	i	80.0*	49.8*
CC1=Nc2ccc(C)cc2/C1=C/c1c(N)n2c(S(=O)(=O)C(C)C)nsc2nc1=O	7.5	80.2*	17.6*	4.7	i	75.4*	37.4*
CN(C)[C@H]1CCN(c2ccc3c(c2)OCCCN(C2CC2)S3(=O)=O)C1	x	2.8	x	x	x	x	x
Cc1ccc(NC(=S)NNc2ccc([N+](=O)[O-])cc2S(=O)(=O)Nc2ccccc2C(=O)O)cc1C	9.0	91.1*	26.1*	61.8*	i	93.5*	70.3*
CC[C@@H](C)[C@H](NC(=O)Cc1c(C)c2cc3c(C)c(C)oc3c(C)c2oc1=O)C(=O)O	1.3	37.1*	2.5	-7.4	i	33.9	7.1*
O=S(=O)(Nc1ncnc2c1oc1ccccc12)c1ccc(Cl)s1	5.2	35.7*	-6.2	3.4	i	17.4	3.0
Cc1cccc(-n2c(O)c(C=NCCCN3CCOCC3)c3ccccc3c2=O)c1	0.0	-7.6	3.1	-5.5	i	x	x
Cc1onc(-c2ccccc2Cl)c1C(=O)Nc1ccccc1	-0.6	-2.2	4.2	-5.5	i	x	x
Cc1cc(SCC(=O)c2ccc(O)c(O)c2)n2nc(C)c(-c3ccccc3)c2n1	17.3	50.4*	22.6*	12.6	i	67.2*	33.4*
Cc1nc2c(C(=O)NCCC(C)C)c[nH]n2c(=O)c1Cl	-2.8	37.0*	-27.8	-3.7	i	36.2*	8.2*
CN(c1ccccc1)S(=O)(=O)c1cccc(NC(=O)C2=NN(c3ccccc3)C(=O)CC2)c1	2.1	8.3	-2.5	33.6	i	x	x
CCOC(=O)c1ccccc1NC(=O)Cc1c(C(=O)O)n(C)c2ccccc12	0.8	36.8*	-1.0	0.2	i	25.5	4.1
CCOC(=O)[C@@]12CCC3=C1N(CCC3)C(=O)[C@H](CC(=O)NCCCCc1ccccc1)C2	x	1.5	x	x	x	x	x
COC1=C[C@H](C(=O)NC2CCN(Cc3ccccc3)CC2)[C@H](C)[C@@H](c2ccccc2)CC1=O	x	4.8	x	x	x	x	x
Cc1cc(-c2ccccc2)nc(N/N=C/c2ccccc2)n1	-0.5	-1.2	0.5	10.0	i	x	x
COC(=O)C1=C(C)N(C)C(=NCc2ccc3c(c2)OCO3)NC1c1ccc(F)cc1 (configuration not stated)	x	9.3	x	x	x	x	x

Assay outcomes deposited in PubChem BioAssay by several laboratories.
